Bioassay records: PubChem, National Center for Advancing Translational Sciences (NCATS)
S2 tox: Viability Counterscreen for Primary qHTS for Inhibitors of ATXN expression; S2 cells (HEK-293 line with an ATXN2-luciferase reporter) viability, CellTiter-Fluor protease fluorescence, 24 h; Potency, µM (highest dose often 56.7 µM), actives largely listed as cytotoxic; actives 0.49% (n = 400,000); note: nearly all actives have a fitted effect of over 40% in size
A549 viability: Nrf2 qHTS screen for inhibitors: counterscreen for cytotoxicity. A549 ARE-Fluc cells, CellTiter-Fluor viability, 18-24 h. actives 0.16% (n = 390,000). Potency, µM (highest dose often 46 µM), for inactives: at the highest dose activity change, negative = cytotoxicity, usual class: inhibitors. AID 504648, 2011; note: % is set by controls: 0 for no effect and ±100 for the full control effect
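A549 ARE_Fluc cells in 5% FBS OPTI-MEM were exposed to compounds in concentration-response for 18-24 h at 37 deg C. Viability was read by CellTiter-Fluor fluorescence (Ex 405/Em 525) after 30 min, before the luciferase read.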
Nrf2 inh: Nrf2 qHTS screen for inhibitors; actives 2.1% (n = 360,000); AID 504444, 2011; A549 ARE-Fluc reporter, luciferase luminescence, 18-24 h; Potency, µM (highest dose often 46 µM), without a hit: top-dose activity change, negative = inhibition, usual class: inhibitors; note: % is set by controls: 0 for no effect and ±100 for the full control effect; nearly all actives have a fitted effect of over 60% in size
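A549 ARE_Fluc cells, 5000/well, 5% FBS OPTI-MEM; compounds in dose-response, 18-24 h at 37 °C/5% CO2; CellTiter-Fluor viability read (Ex 405/Em 525), then BugLite luciferase luminescence = Nrf2 activity.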
Nrf2 ARE act: qHTS of Nrf2 Activators; AREc32 ARE-luciferase reporter (MCF7-derived line), luminescence, 24 h; Potency, µM (series often up to 46.1 µM), inactives show top-dose activation, most hits filed as activators; actives 0.31% (n = 410,000); AID 624171, 2012; note: % of control where 0% means no effect; nearly all actives have a fitted effect of over 65% in size
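Cells of the AREc32 ARE-luciferase line are plated in OPTI-MEM containing 5% FBS and left overnight at 37 deg C. Compounds are pinned in, incubation continues 24 hr, and firefly luciferase signal is then measured.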
ATXN2 expr inh: Primary qHTS for Inhibitors of ATXN expression; HEK-293 ATXN2-luciferase reporter, luminescence, 24 h; Potency, µM (highest dose often 57 µM), for the others: at the highest dose activity change, negative = inhibition, actives largely listed as inhibitors; actives 0.72% (n = 360,000); AID 1745845, 2022; note: % is set by controls: 0 for no effect and ±100 for the full control effect; nearly all actives have a fitted effect of over 55% in size
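qHTS (up to 57 uM final) was run with 24 h compound exposure of reporter cells at 37 °C. Each well was multiplexed: SteadyGlo luminescence measured ATXN2-luciferase expression after a fluorogenic Gly-Phe-AFC viability readout (25 uM final).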
* hit, by the source's call; i = inactive; u = inconclusive; x = no result shown; ! = not active in a repeat; [ ] = remark or other dose. Only some compounds are listed: those with a hit (about 2.9% of all), similar ones and a draw of the others. Calls come from the whole dose curve; as a rule, active = well fitted curve in the direction sought with a large enough effect; inconclusive = small, poorly fitted or top-dose-only effect, or another doubt; inactive = no such curve, though single readings can be large; an effect the other way counts as inactive or inconclusive. Potency is the fitted concentration of half-maximal effect.

SMILES	S2 tox	A549 viability	Nrf2 inh	Nrf2 ARE act	ATXN2 expr inh
C#CCOCCOCCOCCNc1nc(N2CCN(C(=O)CCCCCCCCCCNC(=O)[C@H](CCCCN)n3cc(CCCC(=O)O)nn3)CC2)nc(N2CCN(C(=O)CCCCCCCCCCNC(=O)[C@H](CCCCN)n3cc(CCCC(=O)O)nn3)CC2)n1	i	-2%	10%	2%	-30%
COc1ccc(Oc2ccc(NC(=O)c3ccccc3C)cc2)cc1	i	-14%	u	0%	25%
FC(F)(F)c1cc(-c2ccco2)nc(NCc2cccs2)n1	u	4%	-20%	u	-5%
Clc1ccc(-c2csc(N/N=C/c3ccco3)n2)cc1	u	u	u	8.9µM*	7%
CN(C)c1cc[n+](CC(=O)c2ccc(OC(F)F)cc2)cc1	i	-6%	21µM*	0%	-15%
O=C(COc1cccnc1[N+](=O)[O-])Nc1ccc2c(c1)CCC2	i	-2%	13%	1%	2%
O=C(Nc1ccc(C(F)(F)F)cc1)c1ccc(NC(=O)C2CCCO2)cc1 (stereo unspecified)	i	2%	21µM*	1%	u
CN(C)S(=O)(=O)c1cccc(C(=O)NCCCn2ccnc2)c1	i	1%	0%	0%	-16%
CCN(CC)CCCNC(=O)c1cc2c(-c3ccc(Cl)cc3)nn(C)c2s1	x	-21%	11%	-5%	25µM*
CN(C(=O)C=Cc1ccccc1)c1ccccc1	i	2%	u	8%	32%
Cc1cccc2cc(C#N)c(SCCN3CCCCC3)nc12	i	-2%	-7%	u	25µM*
COc1cc(OC)cc(-c2cc3nc(C)c(CCC(=O)Nc4ccccc4OC)c(C)n3n2)c1	u	-3%	u	-1%	u
CC(C)(C)c1nc2c(s1)CCc1onc(-c3ccc(Cl)cc3)c1-2	i	-7%	10%	-1%	1%
COc1ccccc1-c1cc(C(F)(F)F)nc(S(=O)(=O)CCCC(=O)Nc2cccnc2Cl)n1	u	u	21µM*	-3%	u
COC(=O)N/N=C/c1ccc([N+](=O)[O-])s1	i	10µM*	6.5µM*	21%	-28%
COc1ccc(C)cc1Nc1n[n+](-c2ccccc2)c(-c2ccc(OC)c(OC)c2OC)s1	u	-22%	u	1%	u
COc1ccc(OC)c(NC(=O)Cn2cc(C(=O)c3ccco3)c3ccccc32)c1	i	0%	15µM*	0%	0%
COc1ccccc1C(=O)NNC(=O)c1ccc(Br)cc1	u	-6%	23%	10%	0%
CCNc1nc(NCC)n2c(SC(C(=O)Nc3cc(Cl)cc(Cl)c3)c3ccccc3)nnc2n1 (stereo unspecified)	x	-15%	u	4%	25µM*
Cc1cc(NC(=O)c2cc3ccccc3o2)ccc1NC(=O)c1ccccc1	i	-5%	-13%	0%	1%
COc1cc(/C=C2\SC(=S)N(CCC(=O)Nc3ccccn3)C2=O)cc(OC)c1OC	i	3%	-1%	0%	-5%
CCc1ccc(Nc2n[n+](-c3ccccc3)c(-c3c(Cl)cccc3Cl)s2)cc1	10µM*	u	u	-3%	10µM*
O=S(=O)(c1ccc2c(c1)C(=NO)c1cc(S(=O)(=O)N3CCCCC3)ccc1-2)N1CCCCC1	3.5µM*	u	u	7%	3.5µM*
C=C(C)Cn1c(N2CCN(c3ccc(OC)cc3)CC2)nc2c1c(=O)n(C)c(=O)n2C	i	-23%	23µM*	2%	-29%
CC(O)(c1cccc(F)c1)c1nc(-c2cccc(F)c2)cs1 (stereo unspecified)	i	x	x	1%	-2%
SMILES	S2 tox	A549 viability	Nrf2 inh	Nrf2 ARE act	ATXN2 expr inh
Cc1cc(Oc2ccc(N)cn2)cc(C)c1Cl	i	1%	-5%	1%	-4%
Cc1c(CN2CCC(CO)(Cc3cccc(C(F)(F)F)c3)CC2)c2ccccc2n1C	x	-12%	9%	0%	35µM*
CC(C)Oc1ccc(CNC(=O)c2ccc3nc(SCc4ccc(F)cc4)n(C)c3c2)cc1	x	2%	11%	1%	x
CN1CCN(CCCNC(=O)c2cc3c(-c4ccc(Cl)cc4)nn(C)c3s2)CC1	i	-4%	-12%	20%	4%
NC(=S)n1[nH]c(-c2ccc([N+](=O)[O-])cc2)c(N=Nc2ccc(Cl)cc2)c1=O	i	u	5.2µM*	0%[9.22 µM]	u
Cc1cc2oc3c(c(=O)c2cc1C)C(c1cccc(Br)c1)N(Cc1ccco1)C3=O (stereo unspecified)	u	-18%	8.2µM*	0%	u
COc1cccc(C(=O)Nc2nnc(-c3ccc(Cl)cc3)o2)c1	x	0%	-23%	-2%	u
O=C(c1ccccc1)c1c2c(cc3sc4ccccc4[n+]13)-c1cccc3cccc-2c13	10µM*	16µM*	21µM*	3%	u
Cc1ccc(C)c2sc(NC(=O)C3CC3)nc12	u	-2%	-16%	11µM*	-22%
Cc1cc(C)n(-c2ccc(C(=O)Nc3ccc(C)c(S(=O)(=O)N(C)C)c3)cc2)n1	i	u	18µM*	2%	-14%
CCc1nc2ccccc2c(C(=O)OCC(=O)Nc2cccc(S(=O)(=O)NC3=NCCCCC3)c2)c1C	u	-25%	16µM*	-2%	22µM*
COc1cc2c(c(OC)c1OC)-c1ccc(SC)c(=O)cc1C(NC(=O)c1ccccc1)CC2 (stereo unspecified)	u	18µM*	u	7%	12%
CCOc1ccc2nc(Cl)c(C3CC(c4ccco4)=NN3S(C)(=O)=O)cc2c1 (stereo unspecified)	i	-1%	1%	3%	4%
COc1cccc(C=C2Cc3ccccc3C2=O)c1	u	x	x	u	51%
CCCC(=O)N1CCCC1(C)C(=O)Nc1ccc2nc(C)ccc2c1 (stereo unspecified)	i	x	x	0%[9.22 µM]	7%
O=C(NCC(c1ccco1)N1CCN(c2ccc(F)cc2)CC1)c1cccs1 (stereo unspecified)	i	2%	10%	0%	5%
CCCCCC(=O)O[C@]1(C(C)=O)CC[C@H]2[C@@H]3CCC4=CC(=O)CC[C@]4(C)[C@H]3CC[C@@]21C	35µM*!	u	21µM*	4%	28µM*!
COc1ccc(C(O)c2nc(-c3cnn(C)c3)cs2)cc1 (stereo unspecified)	i	x	x	0%	0%
NS(=O)(=O)c1ccc(NC(=O)CN2C(=O)c3ccccc3C2=O)cc1	i	-10%	1%	0%	-13%
CC1CCN(S(=O)(=O)c2cccc(C(=O)NCC3CCCO3)c2)CC1 (stereo unspecified)	i	2%	13µM*	0%	-11%
